This is part of a sample that, as a whole, favours compounds with a hit. Of some 79,000 tested, about 15% had one in any assay. Unmarked numbers belong to inactive results. Calls of active or inactive are those of the source. Rule as the data show it: active = growth inhibition above about 70%; inactive = the rest.

The text below walks through data of PubChem BioAssay (NCI).

The nature of assay [1]: NCI Yeast Anticancer Drug Screen. Data for the rad50 strain (AID 155).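 Also: 0% = growth of vehicle-only cultures of the same strain.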 The following applies: S. cerevisiae rad50 strain growth inhibition, hits give high values. Put shortly:
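Vehicle-treated cultures provide the reference for the growth inhibition reported for compound-exposed, repair-deficient yeast.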

Assay [2] can be described thus: NCI Yeast Anticancer Drug Screen. Data for the mec2-1 strain (AID 157). The following applies: S. cerevisiae mec2-1 strain, hits give high values. Put shortly: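 Strain: mec2-1 (DNA repair/cell cycle alteration). Compound exposure, then growth measured; inhibition expressed relative to vehicle.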
Assay [3] in a line: NCI Yeast Anticancer Drug Screen. Data for the sgs1 mgt1 strain (AID 161).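 Also: 0% = growth of cultures given vehicle only.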 The following applies: S. cerevisiae sgs1 mgt1 strain, hits give high values. In a few lines:
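Inhibition of yeast growth, normalised to vehicle-treated controls, is reported for a strain bearing genetic alterations in DNA damage repair.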

Assay [4] can be described thus: NCI Yeast Anticancer Drug Screen. Data for the cln2 rad14 strain (AID 165).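 Also: 0% = growth equal to vehicle treated cultures.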 To be noted: S. cerevisiae cln2 rad14 strain, hits give high values. In a few lines:
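Compounds are applied to the cln2 rad14 yeast strain, and growth is then compared with that of vehicle-treated cultures to give inhibition.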

The nature of assay [5]: NCI Yeast Anticancer Drug Screen. Data for the bub3 strain (AID 167). To be noted: S. cerevisiae bub3 mutant strain, hits give high values. In a few lines:
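Mutant yeast screening strain plus compound; vehicle-treated cultures serve as the 0% inhibition reference.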

A short description of assay [6]: NCI Yeast Anticancer Drug Screen. Data for the mlh1 rad18 strain (AID 175). To be noted: S. cerevisiae mlh1 rad18 strain growth inhibition, hits give high values. Put shortly: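 Read-out is yeast growth inhibition, calculated against vehicle-only controls. The compound was applied to a strain engineered with DNA damage repair alterations.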
The mark [7] stands for this setting: at 5.0 µM (retest, dose inferred, filed as 0.5).
Where [8] appears, read: at 50.0 µM (retest, dose inferred, filed as 5.0).

Consider `c1ccc(CCN(Cc2nc3ccccc3[nH]2)Cc2nc3ccccc3[nH]2)cc1`, for which the growth inhibition is 3% in assay [1] (setting [7]); 90% (active) in assay [1] (setting [8]); 94.7% (active) in assay [1] (at 50.0 µM); -3% in assay [2] (setting [7]); 92% (active) in assay [2] (setting [8]); 93.2% (active) in assay [2] (at 50.0 µM). For the same compound, the growth inhibition in assay [3] (setting [7]) is -3%; in assay [3] (setting [8]), 90% (active); in assay [3] (at 50.0 µM), 96% (active); in assay [4] (setting [7]), -12%; in assay [4] (setting [8]), 93% (active); in assay [4] (at 50.0 µM) it was 82.6% (active). Further, the growth inhibition was 0% in assay [5] (setting [7]); 95% (active) in assay [5] (setting [8]); 89.2% (active) in assay [5] (at 50.0 µM); -3% in assay [6] (setting [7]); 91% (active) in assay [6] (setting [8]); 95.5% (active) in assay [6] (at 50.0 µM).
Take `CN(c1ccccc1)c1c2c(oc(=O)c1Cl)-c1ccccc1SC2`: the growth inhibition in assay [1] (setting [7]) is 16%; in assay [1] (setting [8]), 45%; in assay [1] (at 50.0 µM), 86% (active); in assay [2] (setting [7]), 12%; in assay [2] (setting [8]), 8%; in assay [2] (at 50.0 µM) it was 46.2%. The growth inhibition in assay [3] (setting [7]) was 13%; in assay [3] (setting [8]) it was 40%; in assay [3] (at 50.0 µM), 62.4%; in assay [4] (setting [7]) it was 7%; in assay [4] (setting [8]), 32%; in assay [4] (at 50.0 µM), 10.9%. For the same compound, the growth inhibition in assay [5] (setting [7]) is 0%; in assay [5] (setting [8]), 85% (active); in assay [5] (at 50.0 µM), 93.5% (active); in assay [6] (setting [7]), 7%; in assay [6] (setting [8]), 96% (active); in assay [6] (at 50.0 µM), 55%.
With `O=C(Nc1nnc(-c2ccccc2)s1)c1cc(=O)c2cc(Cl)ccc2o1`, the growth inhibition in assay [1] (setting [7]) is -3%; in assay [1] (setting [8]), 45%; in assay [1] (at 50.0 µM), 99.3% (active); in assay [2] (setting [7]) it was 0%; in assay [2] (setting [8]) it was 58%; in assay [2] (at 50.0 µM) it was 99.7% (active). In addition, the growth inhibition in assay [3] (setting [7]) was -3%; in assay [3] (setting [8]) it was 78% (active); in assay [3] (at 50.0 µM) it was 99.5% (active); in assay [4] (setting [7]), 6%; in assay [4] (setting [8]), 62%; in assay [4] (at 50.0 µM), 98.8% (active). Further, the growth inhibition was 4% in assay [5] (setting [7]); 77% (active) in assay [5] (setting [8]); 99.4% (active) in assay [5] (at 50.0 µM); 2% in assay [6] (setting [7]); 71% (active) in assay [6] (setting [8]); 98.9% (active) in assay [6] (at 50.0 µM).
Turning to `Nc1ccc(CSc2ccc(Cl)cc2)cc1Cl`, the growth inhibition in assay [1] (setting [7]) is -3%; in assay [1] (setting [8]) it was 99% (active); in assay [1] (at 50.0 µM), 37%; in assay [2] (setting [7]) it was -5%; in assay [2] (setting [8]), 99% (active); in assay [2] (at 50.0 µM), 3.9%. In addition, the growth inhibition in assay [3] (setting [7]) is -6%; in assay [3] (setting [8]) it was 98% (active); in assay [3] (at 50.0 µM) it was 40.9%; in assay [4] (setting [7]) it was -16%; in assay [4] (setting [8]), 99% (active); in assay [4] (at 50.0 µM), -24.7%. Besides, the figures for the growth inhibition in assay [5] (setting [7]), in assay [5] (setting [8]) and in assay [5] (at 50.0 µM) were 32%, 99% (active) and 4.35%, respectively.
Consider `Nc1ncc2ccccc2c1-c1ccc(NC(=O)CCCl)cc1`, for which the growth inhibition in assay [1] (setting [7]) is -1%; in assay [1] (setting [8]) it was 36%; in assay [1] (at 50.0 µM) it was 70% (active); in assay [2] (setting [7]), -3%; in assay [2] (setting [8]) it was 40%; in assay [2] (at 50.0 µM), 14.8%. Moreover, the growth inhibition in assay [3] (setting [7]) was -2%; in assay [3] (setting [8]), 39%; in assay [3] (at 50.0 µM), 31.6%; in assay [4] (setting [7]), -1%; in assay [4] (setting [8]), 23%; in assay [4] (at 50.0 µM), -4.85%. Besides, the growth inhibition was 6% in assay [5] (setting [7]), 59% in assay [5] (setting [8]) and 21.6% in assay [5] (at 50.0 µM).
As to `O=NNc1ccc(Sc2ccc3ccccc3c2)cn1`, the growth inhibition was 21% in assay [1] (setting [7]); 41% in assay [1] (setting [8]); 21.5% in assay [1] (at 50.0 µM); 24% in assay [2] (setting [7]); 36% in assay [2] (setting [8]); 12.2% in assay [2] (at 50.0 µM). Also, the growth inhibition was 20% in assay [3] (setting [7]); 27% in assay [3] (setting [8]); 19.1% in assay [3] (at 50.0 µM); 32% in assay [4] (setting [7]); 43% in assay [4] (setting [8]); 24.8% in assay [4] (at 50.0 µM). Also, the growth inhibition in assay [5] (setting [7]) is 30%; in assay [5] (setting [8]), 37%; in assay [5] (at 50.0 µM), 35%; in assay [6] (setting [7]), 25%; in assay [6] (setting [8]) it was 47%; in assay [6] (at 50.0 µM) it was 51.5%.
For the compound `CC(=O)Nc1ccc(O)c(=O)cc1`, the growth inhibition in assay [1] (setting [7]) is 18%; in assay [1] (setting [8]), 96% (active); in assay [1] (at 50.0 µM), 90.6% (active); in assay [2] (setting [7]), 42%; in assay [2] (setting [8]) it was 97% (active); in assay [2] (at 50.0 µM), 87.5% (active). Also, the growth inhibition was 27% in assay [3] (setting [7]); 96% (active) in assay [3] (setting [8]); 96.1% (active) in assay [3] (at 50.0 µM); 16% in assay [4] (setting [7]); 93% (active) in assay [4] (setting [8]); 20.9% in assay [4] (at 50.0 µM). Moreover, the growth inhibition in assay [5] (setting [7]) is 23%; in assay [5] (setting [8]) it was 93% (active); in assay [5] (at 50.0 µM), 53.9%.
Regarding `CC(=O)OCCc1ccc(CCc2ccccc2)cc1`, the growth inhibition in assay [1] (setting [7]) was 13%; in assay [1] (setting [8]) it was 47%; in assay [1] (at 50.0 µM), 40.3%; in assay [2] (setting [7]), 1%; in assay [2] (setting [8]) it was 4%; in assay [2] (at 50.0 µM), 18.6%. In addition, the growth inhibition in assay [3] (setting [7]) was 6%; in assay [3] (setting [8]), 28%; in assay [3] (at 50.0 µM), 18.6%; in assay [4] (setting [7]), 4%; in assay [4] (setting [8]) it was -6%; in assay [4] (at 50.0 µM), -31.6%. Moreover, the growth inhibition in assay [5] (setting [7]) was 8%; in assay [5] (setting [8]), 45%; in assay [5] (at 50.0 µM), 67.7%; in assay [6] (setting [7]) it was 6%; in assay [6] (setting [8]), -4%; in assay [6] (at 50.0 µM), 62.6%.
For the compound `CCCCOC(=O)c1ccc(O)c(OC)c1`, the growth inhibition in assay [1] (setting [7]) is 3%; in assay [1] (setting [8]), -13%; in assay [1] (at 50.0 µM), -19.8%; in assay [2] (setting [7]) it was -10%; in assay [2] (setting [8]), 4%; in assay [2] (at 50.0 µM), -3.2%. For the same compound, the growth inhibition is 0% in assay [3] (setting [7]); 6% in assay [3] (setting [8]); 5.25% in assay [3] (at 50.0 µM); -5% in assay [4] (setting [7]); 2% in assay [4] (setting [8]); -43.9% in assay [4] (at 50.0 µM). The growth inhibition was 85% (active) in assay [5] (setting [7]); 96% (active) in assay [5] (setting [8]); 95.7% (active) in assay [5] (at 50.0 µM); 0% in assay [6] (setting [7]); 3% in assay [6] (setting [8]); -11.2% in assay [6] (at 50.0 µM).
`Cc1c(N)nc(C(CC(N)=O)NCC(N)C(N)=O)nc1C(=O)NC(C(=O)NC(C)C(O)C(C)C(=O)NC(C(=O)NCCc1nc(-c2nc(C(=O)NCCCNCCCc3ccccn3)cs2)cs1)C(C)O)C(OC1OC(CO)C(O)C(O)C1OC1OC(CO)C(O)C(OC(N)=O)C1O)c1cnc[nH]1` (stereo unspecified): the growth inhibition in assay [1] (setting [7]) is 98% (active); in assay [1] (setting [8]) it was 99% (active); in assay [1] (at 50.0 µM), 92.6% (active); in assay [2] (setting [7]), 97% (active); in assay [2] (setting [8]), 99% (active); in assay [2] (at 50.0 µM) it was 93.4% (active). For the same compound, the growth inhibition in assay [3] (setting [7]) is 98% (active); in assay [3] (setting [8]), 99% (active); in assay [3] (at 50.0 µM), 93.7% (active); in assay [4] (setting [7]), 90% (active); in assay [4] (setting [8]), 98% (active); in assay [4] (at 50.0 µM), 90.3% (active). The growth inhibition in assay [5] (setting [7]) was 97% (active); in assay [5] (setting [8]), 98% (active); in assay [5] (at 50.0 µM) it was 93.3% (active); in assay [6] (setting [7]), 98% (active); in assay [6] (setting [8]) it was 99% (active); in assay [6] (at 50.0 µM), 92% (active).
